In PubChem BioAssay (EPA / NIEHS):
Active and inactive are the calls of the source. Rule for the calls: active = hit-call score of the fitted dose curve at least 0.9, where 1 is the maximum; inactive = score below 0.9.

Assays:
[1] = read-out: Human Leukocyte Antigen - DR isotype (HLADR), HLA-DRA (gene 3122); experiment: BSK_CASM3C_HLADR: BioMAP Diversity Plus: CASM3C Assay for Human Leukocyte Antigen - DR isotype (HLADR) Biomarker Activity (AID 2283043); details: primary human coronary artery smooth muscle cells; actives raise or lower the signal;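 note: cell-surface HLA-DR protein level quantified by ELISA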
[2] = read-out: Macrophage colony-stimulating factor (MCSF), CSF1 (gene 1435); experiment: BSK_CASM3C_MCSF: BioMAP Diversity Plus: CASM3C Assay for Macrophage colony-stimulating factor (MCSF) Biomarker Activity (AID 2283044); details: primary human coronary artery smooth muscle cells; actives raise or lower the signal;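 note: M-CSF protein amount quantified by ELISA after 24 h exposure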
[3] = read-out: Low-density lipoprotein receptor (LDLR), LDLR (gene 3949); experiment: BSK_CASM3C_LDLR: BioMAP Diversity Plus: CASM3C Assay for Low-density lipoprotein receptor (LDLR) Biomarker Activity (AID 2283045); details: primary human coronary artery smooth muscle cells; actives raise or lower the signal;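 note: LDLR protein level on the cell surface quantified by ELISA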
[4] = read-out: Monocyte Chemoattractant Protein-1 (MCP1), CCL2 (gene 6347); experiment: BSK_CASM3C_MCP1: BioMAP Diversity Plus: CASM3C Assay for Monocyte Chemoattractant Protein-1 (MCP1) Biomarker Activity (AID 2283046); details: primary human coronary artery smooth muscle cells; actives raise or lower the signal;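 note: MCP-1 level quantified by ELISA 24 h after dosing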
[5] = BSK_CASM3C_Proliferation: Cell Proliferation Assessment in the BioMAP Diversity Plus: CASM3C Assay (AID 2283047); details: primary human coronary artery smooth muscle cells;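 note: sulforhodamine B total protein stain as relative cell number at 560 nm; sub-confluent cells exposed 48 h before staining; fitted both ways against DMSO so gain or loss of cell number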
[6] = read-out: Monokine induced gamma interferon (MIG), CXCL9 (gene 4283); experiment: BSK_CASM3C_MIG: BioMAP Diversity Plus: CASM3C Assay for Monokine induced gamma interferon (MIG) Biomarker Activity (AID 2283048); details: primary human coronary artery smooth muscle cells; actives raise or lower the signal;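 note: MIG protein level measured by ELISA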
[7] = read-out: serum amyloid A (SAA), SAA1 (gene 6288); experiment: BSK_CASM3C_SAA: BioMAP Diversity Plus: CASM3C Assay for serum amyloid A (SAA) Biomarker Activity (AID 2283049); details: primary human coronary artery smooth muscle cells; actives raise or lower the signal;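 note: SAA protein level quantified by ELISA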
[8] = BSK_CASM3C_SRB: Viability Assessment in the BioMAP Diversity Plus: CASM3C Assay (AID 2283050); details: primary human coronary artery smooth muscle cells;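 note: total protein by SRB staining as cytotoxicity measure in parallel cultures; cells exposed to compound for 24 h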
[9] = read-out: Thrombomodulin, THBD (gene 7056); experiment: BSK_CASM3C_Thrombomodulin: BioMAP Diversity Plus: CASM3C Assay for Thrombomodulin Biomarker Activity (AID 2283051); details: primary human coronary artery smooth muscle cells; actives raise or lower the signal;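 note: thrombomodulin protein level measured by ELISA 24 h after dosing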
[10] = read-out: Tissue Factor, F3 (gene 2152); experiment: BSK_CASM3C_TissueFactor: BioMAP Diversity Plus: CASM3C Assay for Tissue Factor Biomarker Activity (AID 2283052); details: primary human coronary artery smooth muscle cells; actives raise or lower the signal;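 note: cell surface tissue factor protein level read by ELISA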

Measured: AC50

Clc1nc(Cl)c(Cl)c(Cl)c1Cl
inactive: [1] | [2] | [3] | [4] | [5] | [6] | [7] | [8] | [9] | [10]

COc1cccc(-c2ccc(/C=C\CN3CCCCCC3)cc2Cl)c1
active: [1] 29.5 µM | [2] 29.4 µM | [3] 4.74 µM | [5] 29.8 µM | [7] 32 µM | [8] 25 µM
inactive: [4] | [6] | [9] | [10]

COC(=O)CC(=O)OC
inactive: [1] | [2] | [3] | [4] | [5] | [6] | [7] | [8] | [9] | [10]

CCOC(=O)c1ccc(C2CCC(NC[C@H](O)COc3ccc(O)c(NS(C)(=O)=O)c3)CC2)cc1 (some centres undefined)
active: [1] 30.8 µM | [2] 24.2 µM | [3] 11.2 µM | [5] 26.9 µM | [8] 15.7 µM | [9] 18.7 µM
inactive: [4] | [6] | [7] | [10]

O=C1OC(=O)C2C3C=CC(C3)C12 (centres undefined)
inactive: [1] | [2] | [3] | [4] | [5] | [6] | [7] | [8] | [9] | [10]

Cc1ccc(S(=O)(=O)O)cc1C
inactive: [1] | [2] | [3] | [4] | [5] | [6] | [7] | [8] | [9] | [10]

O=P(OC(CCl)CCl)(OC(CCl)CCl)OC(CCl)CCl
inactive: [1] | [2] | [3] | [4] | [6] | [7] | [8] | [10]
active: [5] 20 µM | [9] 15.7 µM

C1=CCCC=CCCC=CCC1
inactive: [1] | [2] | [3] | [4] | [5] | [6] | [7] | [8] | [9] | [10]

CN(C)c1ccc(Cc2ccc(N(C)C)cc2)cc1
active: [9] 20 µM
inactive: [1] | [3] | [4] | [5] | [6] | [7] | [8] | [10]

CCCCC(CC)COC(=O)c1ccc(C(=O)OCC(CC)CCCC)cc1 (centres undefined)
inactive: [1] | [2] | [3] | [4] | [5] | [6] | [7] | [8] | [9] | [10]

CC[C@H](C)C(=O)O[C@H]1C[C@@H](C)C=C2C=C[C@H](C)[C@H](CC[C@@H]3C[C@@H](O)CC(=O)O3)[C@H]21
inactive: [2] | [3] | [6] | [7] | [8] | [10]
active: [1] 19.9 µM | [4] 19.9 µM | [5] 6.08 µM | [9] 0.147 µM

Nc1ccc(Nc2ccccc2)cc1
inactive: [1] | [2] | [3] | [4] | [6] | [7] | [8] | [10]
active: [5] 20 µM | [9] 3.23 µM

CC(O)CN(CCN(CC(C)O)CC(C)O)CC(C)O (centres undefined)
inactive: [1] | [2] | [3] | [4] | [5] | [6] | [7] | [8] | [9] | [10]

O=C(O)c1cc(N=Nc2ccc(S(=O)(=O)Nc3ccccn3)cc2)ccc1O
active: [5] 14.5 µM
inactive: [1] | [2] | [3] | [4] | [6] | [7] | [8] | [9] | [10]

NC(=O)NO
inactive: [1] | [2] | [3] | [4] | [5] | [6] | [7] | [8] | [9] | [10]

CNS(=O)(=O)c1cc(C(=O)N2CCC(CCN3C4CCC3CC(n3c(C)nc5ccccc53)C4)(c3cccc(F)c3)CC2)c(Cl)cc1F (centres undefined)
inactive: [2] | [4] | [6] | [7] | [8] | [9] | [10]
active: [1] 28.5 µM | [3] 5.4 µM | [5] 13.5 µM

C[C@](N)(Cc1ccc(O)c(O)c1)C(=O)O
inactive: [1] | [2] | [3] | [4] | [5] | [6] | [7] | [8] | [9] | [10]

COc1ccc(-n2nc(C(F)F)cc2-c2ccc(S(C)=O)cc2)cc1 (centres undefined)
inactive: [1] | [2] | [3] | [4] | [5] | [6] | [7] | [8] | [9] | [10]

CNCc1ccc(NC(=O)c2c[nH]c3c2C(=O)CCC3)cc1
inactive: [1] | [2] | [3] | [4] | [5] | [6] | [7] | [8] | [9] | [10]

CC(=O)OCCC(C)C
inactive: [1] | [2] | [3] | [4] | [5] | [6] | [7] | [8] | [9] | [10]

CC(C)(O)c1coc(S(=O)(=O)NC(=O)Nc2c3c(cc4c2CCC4)CCC3)c1
inactive: [1] | [2] | [3] | [4] | [5] | [6] | [7] | [8] | [9] | [10]

CC(=O)OC[C@H]1O[C@@](COC(C)=O)(O[C@H]2O[C@H](COC(C)=O)[C@@H](OC(C)=O)[C@H](OC(C)=O)[C@H]2OC(C)=O)[C@@H](OC(C)=O)[C@@H]1OC(C)=O
inactive: [1] | [2] | [3] | [4] | [5] | [6] | [7] | [8] | [9] | [10]

C=CCCCCCCCCC(=O)O
inactive: [1] | [2] | [3] | [4] | [5] | [6] | [7] | [8] | [9] | [10]

CC1=CC(=O)CC(C)(C)C1
inactive: [1] | [2] | [3] | [4] | [5] | [6] | [7] | [8] | [9] | [10]

CCCCCCCCO
inactive: [1] | [2] | [3] | [4] | [5] | [6] | [7] | [8] | [9] | [10]

CCCCCCc1ccc(O)cc1O
active: [3] 11.9 µM | [5] 32.6 µM | [9] 4.48 µM
inactive: [1] | [2] | [4] | [6] | [7] | [8] | [10]

CCC(C)(C)C(=O)O[C@H]1C[C@@H](C)C=C2C=C[C@H](C)[C@H](CC[C@@H]3C[C@@H](O)CC(=O)O3)[C@H]21
active: [1] 20 µM | [2] 20 µM | [3] 20 µM | [4] 32.3 µM | [5] 2.18 µM | [8] 18.3 µM | [9] 0.336 µM | [10] 3.97 µM
inactive: [6] | [7]

Cc1ccc(N)cc1O
inactive: [1] | [2] | [3] | [4] | [5] | [6] | [7] | [8] | [10]
active: [9] 11.2 µM

CCOC(=O)COc1ccc2c(c1)CC(NCC(O)c1cccc(Cl)c1)CC2 (centres undefined)
active: [5] 27.2 µM
inactive: [1] | [2] | [3] | [4] | [6] | [7] | [8] | [9] | [10]

CCCCCCCCCCCCc1ccccc1
inactive: [1] | [2] | [3] | [4] | [5] | [6] | [7] | [8] | [9] | [10]
